# KB-V1 cytotox: qHTS assay for MDR1-selective chemotherapeutics: Primary screen using the drug-selected MDR subline cells KB-V1. Potency, µM (top dose mostly 46.1 µM), actives largely listed as cytotoxic. 3.4% of 400,000 active. KB-V1 MDR cells viability, CellTiter-Glo, 72 h; also: nearly all actives have a fitted effect of over 60% in size
#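 In this primary screen, KB-V1 cells overexpressing P-gp are incubated with library compounds (lowest to highest concentration) for 72 h at 37 degrees C before a luminescent ATP viability read.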
# KB-3-1 tox: qHTS assay for MDR1-selective chemotherapeutics: Primary screen using the parental adenocarcinoma cell KB-3-1; KB-3-1 viability, CellTiter-Glo ATP luminescence, 72 h; Potency, µM (doses to about 46.1 µM), usual class: cytotoxic; 1.4% of 400,000 active; AID 1347075, 2019; also: nearly all actives have a fitted effect of over 60% in size
#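 Multi-concentration cytotoxicity screen in KB-3-1 cells grown in DMEM lacking phenol red with 10% FBS. After 72 h at 37 °C with compound, ATP-dependent luminescence was recorded.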
# MCF10A rerep: A quantitative high throughput screen for small molecules that induce DNA re-replication in MCF 10a normal breast cells. MCF 10A DNA re-replication, Hoechst nuclear intensity, 48 h. Potency, µM (series often up to 46.1 µM), usual class: activators. 2.9% of 350,000 active; also: nearly all actives have a fitted effect of over 50% in size
# SW480 rerep: A quantitative high throughput screen for small molecules that induce DNA re-replication in SW480 colon adenocarcinoma cells. SW480 DNA re-replication, Hoechst DNA content imaging, 48 h. Potency, µM (titrated, usually from 46.1 µM), hits mostly activators. 1.8% of 340,000 active. AID 624297, 2012; also: nearly all actives have a fitted effect of over 55% in size
#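 Quantitative HTS format with DMSO vehicle controls; 48 hr drug incubation at 37 C, then 40 min Hoechst staining and scanning imager measurement at 405 nm excitation.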
# ELG1 repair inh: qHTS screen for small molecules that inhibit ELG1-dependent DNA repair in human embryonic kidney (HEK293T) cells expressing luciferase-tagged ELG1 | HEK293T ELG1-luciferase reporter, luminescence, 16 h; DNA damage induced by 5-fluorouridine | Potency, µM (titrated, usually from 46.1 µM), most hits filed as inhibitors | 2.3% of 330,000 active | AID 504467, 2011; also: nearly all actives have a fitted effect of over 55% in size
#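 5-Fluorouridine DNA damage + compound/DMSO, 2,000 cells/well, 16 h, 37 °C/5% CO2. ONE-Glo, 30 min RT, luminescence. Readout = decrease in reporter signal.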
# Numbers stand for hits; i = inactive; ? = inconclusive; nt = not tested or not shown; [ ] = dose if it differs, or a comment. In the library only some 8.1% were active in any assay of this set; here they are far more common. Calls follow the shape of the dose curve; as a rule, active = well fitted curve in the direction sought with a large enough effect; inconclusive = small, poorly fitted or top-dose-only effect, or another doubt; inactive = no such curve, though single readings can be large; an effect the other way counts as inactive or inconclusive.
SMILES,KB-V1 cytotox,KB-3-1 tox,MCF10A rerep,SW480 rerep,ELG1 repair inh
C=CCNC(=O)c1oc2ccc(S(=O)(=O)N3CCCCC3)cc2c1C,i,i,i,i,i
O=C(Cn1cnc2c(cnn2-c2ccccc2)c1=O)Nc1cc(S(=O)(=O)N2CCOCC2)ccc1Cl,i,i,i,i,23µM
Cc1cc(=O)[nH]c(/N=C(\N)Nc2ccc(Oc3ccccc3)cc2)n1,i,i,i,i,i
COCCNC(=O)C(=O)NCC1OCCN1S(=O)(=O)c1cc(F)ccc1F (stereo unspecified),i,i,i,i,nt
C=CCNC(=S)Nc1sc2c(c1C(=O)OCC)CCN(C(=O)OCC)C2,i,i,?,i,nt
Cc1ccc(S(=O)(=O)N2CCOCC2)cc1NC(=O)COc1ccccc1Cc1ccccc1,i,i,?,i,8.2µM
CCn1nc(NC(=O)c2ccncc2)c2cc3cccc(C)c3nc21,i,i,i,i,i
CCCCN(c1ccccc1)S(=O)(=O)c1cccc(C(=O)Nc2c(C)n(C)n(-c3ccccc3)c2=O)c1,2.6µM,26µM,?,i,nt
O=C(N/N=C/c1ccc([N+](=O)[O-])o1)c1cn(-c2ccccc2)nc1-c1ccccc1,?,i,16.4µM,i,?
CCOC(=O)c1sc(NC(=O)CSc2nnnn2-c2ccc(C)c(C)c2)nc1C,i,i,5.8µM,i,i
COc1ccc(-c2c(C(C)=O)c(C)nc3sc4c(=N)n(N)cnc4c23)cc1,18µM,?,i,?,?
CCOCc1cnc(C)nc1NCC(=O)c1c(C)[nH]c2ccc(OC)cc12,i,?,i,i,i
Cc1cccc(OCCCCCn2ccnc2)c1C,i,?,i,i,?
COc1ccc(CN2CCN(Cc3ccc(C(F)(F)F)cc3)CC2)c(OC)c1,i,i,i,16µM,i
Cc1ccccc1C(=O)N/N=C/c1cccc2ccccc12,i,i,i,i,?
CCCN1CCN(C(=S)Nc2ccc([N+](=O)[O-])cc2)CC1,21µM,i,i,i,i
Cc1cccc(CC(=O)Nc2ccc(C(=O)N3CCCCC3)cc2)c1,?,i,i,i,i
CC(=O)c1cccc(NC(=O)NN2CCN(C)CC2)c1,i,i,i,5.8µM,i
COc1ccc(-c2nc(CNS(=O)(=O)c3cc(OC)ccc3OC)cs2)cc1,i,i,i,i,16.4µM
CCCCNC(=S)N(C)/N=C/c1ccc(OCc2ccc(C(=O)OC)cc2)c(OC)c1,13µM,i,?,i,?
O=C(NNS(=O)(=O)c1ccccc1[N+](=O)[O-])c1ccccc1[N+](=O)[O-],i,i,i,0.52µM,i
CNc1c2cccc(C)c2nc2c(C(=O)NCCN(C)C)cccc12,?,0.291µM,i,?,nt
CCN(CC)c1ccc(CN(C(=O)c2cc(OC)c(OC)c(OC)c2)C2CCS(=O)(=O)C2)cc1 (stereo unspecified),i,i,i,i[9.22 µM],i
O=C(Nc1ccccc1O)c1c(O)c2c([nH]c1=O)CCCC2,i,i,20.6µM,16.4µM,?
CC(=O)c1cccc(NC(=O)Nc2ccc(C(=O)N3CCCC3)cc2)c1,i,i,i,i,6.51µM
SMILES,KB-V1 cytotox,KB-3-1 tox,MCF10A rerep,SW480 rerep,ELG1 repair inh
CCCCn1c(SCC(=O)N2CCN(c3ccccc3)CC2)nc2ccsc2c1=O,8.2µM,i,?,i,?
C=CCN(CC=C)C(=O)c1cccc(OC2CCN(S(=O)(=O)N(C)C)CC2)c1,i,i,i,i,?
Cc1cc2nc(-c3cccc(NC(=O)c4ccc(Br)o4)c3C)oc2cc1C,i,i,i,i,?
COc1ccc(C(CC(=O)c2ccc(C)cc2)Sc2ccccc2N)cc1 (stereo unspecified),i,i,nt,nt,nt
COc1ccc(C(=O)/C=C/c2ccsc2)cc1CSCC(=O)O,i,i,18µM,?,i
COCC(=O)N(CCc1ccc(OC)c(OC)c1)Cc1nc2ccccc2c(=O)[nH]1,i,i,i,?,i
COc1ccc(C(=O)Cc2ccc(OC)c(OC)c2)cc1,23.1µM,i,i,i,?
CC(C)CCOP(=O)(c1ccc(N(C)C)cc1)C(O)c1ccccc1F (stereo unspecified),14.6µM,i,i,i,?
Cc1cccc(OCCCCc2c(C)n[nH]c2C)c1C,16µM,?,?,i,i
CCOc1cc(CNC(=O)CCCn2c(=O)c3cccn3c3cccnc32)cc(OCC)c1OCC,i,i,i,i,16µM
C[C@H](CO)N1C[C@H](C)[C@@H](CN(C)S(=O)(=O)c2ccccc2)Oc2ccc(NS(=O)(=O)c3ccccc3)cc2C1=O,i,i,i,i,23µM
CCn1cc(C(=O)N2CCN(c3cccc(C(F)(F)F)c3)CC2)c2cc(OC)c(OC)cc2c1=O,i,i,nt,nt,nt
Cc1ccccc1C(=O)NNC(=O)C(=O)N1CCCCC1,i,i,i,i,i
Cc1cccc(-n2ccnc2SCC(=O)Nc2nccs2)c1C,?,i,i,i,?
CCc1cc(C(=O)N(C)CC(=O)Nc2c(Cl)cccc2Cl)sc1C,18.4µM,i,i,i,i
Cc1ccc(C)c(-n2c(Cc3cc(=O)[nH]c(=O)[nH]3)nnc2SC(C)C)c1,i,i,i,i,i
CCc1ccc(Nc2n[n+](-c3ccccc3)c(-c3c(Cl)cccc3Cl)s2)cc1,?,23µM,?,?,i
Cc1ccc2cc(C#N)c(SCC(=O)Nc3ccc4sc(C)nc4c3)nc2c1,nt,nt,nt,nt,i
Cn1c(CO)cnc1S(=O)(=O)Cc1ccc([N+](=O)[O-])cc1,i,i,i,i,i
COc1cc(CNC[C@H]2O[C@@H](n3ccc(N)nc3=O)[C@H](O)[C@@H]2O)ccc1OCc1cccc(Cl)c1,i,i,nt,nt,nt
Cc1ccc(C(=O)OCC(=O)Nc2sc3c(c2C#N)CCC3)cc1,i,i,i,i,i
Cc1ccc(OCCCC(=O)N2CCN(S(=O)(=O)c3cccc(F)c3)CC2)cc1,i,i,?,?,i
CCOc1cccc(/C=N/Nc2nc(N3CCCC3)nc(N3CCCC3)n2)c1O,?,i,i,i,?
CCOc1ccccc1OCCC(=O)NNC(=O)Cn1nc(C)cc1C,i,i,i,i,i
COc1ccccc1NS(=O)(=O)c1cccc(NC(=O)Nc2cccc(Cl)c2)c1,i,?,?,?,?
COc1ccc(S(=O)(=O)Nc2c(C)nc3nc(C)[nH]n3c2=O)cc1,i,i,i,i,i

# Screens (PubChem BioAssay)
